Test system: T1, LKB1
T1 construct: gene STK11
Conditions: concentration: 1 μM, replicates: in singlicate; n = 1
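Further: KINOMEscan kinase panel screen.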

Row | SMILES | %Inh
1 | Cc1c(Cn2c3ccccc3n3c(=O)cc(N4CCOCC4)nc23)cccc1C(F)(F)F [GSK2306394] | 0%
2 | Fc1ccc(-c2nc[nH]c2-c2ccncc2)cc1 [SB-217360] | 0%
3 | COc1cccc(CNC(=O)NC2CCN(c3ccnc(Nc4ccc(F)cc4)n3)C2)c1 (centres unmarked) [GSK1379723] | 0%
4 | Cc1ccccc1-c1cc(-c2c[nH]nc2-c2ccccn2)ccn1 [GW680061] | 0%
5 | COC(=O)C(NC(=O)NC1CCN(c2ccnc(Nc3ccc(F)cc3)n2)C1)c1ccccc1 (centres unmarked) [GSK1379712] | 15%
6 | O=C1NC(=O)C(c2ccc(Cl)cc2)=C1Nc1ccc(O)cc1 [SB-340867] | 13%
7 | COc1cc2ncnc(Nc3cccc(Br)c3)c2cc1OC.Cl [GI230329] | 10%
8 | COC(=O)c1cccc(NC(=O)NC2CCN(c3ccnc(Nc4ccc(F)cc4)n3)C2)c1 (centres unmarked) [GSK1379725] | 0%
9 | COc1ccc2cc(-c3nc(-c4ccccc4C(C)C)[nH]c3-c3ccncc3)ccc2c1 [SB-660566] | 0%
10 | CC(=O)c1c(C)c2cnc(Nc3ccc(N4CCNCC4)cn3)nc2n(C2CCCC2)c1=O | 0%
11 | CCc1ccc(-c2ccc3c(c2)-c2n[nH]cc2S(=O)(=O)N3C)cc1 | 17%
12 | CC(=O)c1c(C)c2cnc(Nc3ccn(C)n3)nc2n(C2CCCC2)c1=O | 0%
13 | CC(C)c1cc(-c2ccc3c(N)n[nH]c3c2)nc(N)n1 [GSK2250882] | 14%
14 | COc1ccc(Nc2nccc(N3CCC(NC(=O)C(C)c4ccc(Cl)cc4)CC3)n2)cc1 (centres unmarked) [GSK1379812] | 11%
15 | Cc1ccc(NC(=O)c2ccc(Cl)cc2)cc1-c1ccc(C(=O)Nc2ccncc2)cc1 [GSK1398467] | 0%
16 | Cl.Cl.Cl.N#Cc1ccc(CCNc2nccc(-c3cccc(CN4CCNCC4)c3)n2)cc1 [GSK2137462] | 1%
17 | CCCCc1nn2ncccc2c1-c1ccnc(NC2CC2)n1 [GW684374] | 0%
18 | COc1cccc(NC(=O)Nc2ccc(C)c(-c3ccc(C(=O)Nc4ccncc4)cc3)c2)c1 [GSK1398474] | 0%
19 | Cc1ccc(-c2nc(Nc3ccncc3)c3ccccc3n2)s1 [GSK189015] | 0%

Row | SMILES | %Inh
20 | CS(=O)(=O)CCNCc1nc(-c2ccc3ncnc(Nc4ccc(OCc5ccccc5)c(Cl)c4)c3c2)cs1.Cl [GW582764] | 0%
21 | COC(=O)c1cccc(NC(=O)NC2CCN(c3ccnc(Nc4ccc(OC)cc4)n3)C2)c1 (centres unmarked) [GSK1379746] | 0%
22 | CC[C@@H]1CO[C@H](C(=O)Nc2ccccc2)CN1c1cc(-c2ccc3c(N)n[nH]c3c2)nc(NC)n1 [GSK2376236] | 5%
23 | CS(=O)(=O)Cc1ccc(Nc2nccc(-c3c(-c4cccc(NC(=O)C5CCCCC5)c4)nn4ncccc34)n2)cc1 [GSK350559] | 0%
24 | CSc1ccc(-c2nc3n(c2-c2ccncc2)CCC3)cc1 [SKF-105561] | 0%
25 | Cc1cnc(N)c(/C=C/c2cncc(C(=O)NCCc3ccc(Cl)cc3Cl)c2)c1.Cl [GSK190937] | 28%
26 | CNC(=O)c1ccc(C)c(-n2c(C)cc(OCc3ccc(F)cc3F)c(Br)c2=O)c1 | 0%
27 | CCn1c(-c2c(N)noc2C)nc2cnccc21 [SB-737856] | 0%
28 | O=c1cc(N2CCOCC2)nc2n(Cc3ccccc3F)ccn12 [GSK2297428] | 5%
29 | Fc1ccc(-c2nc3n(c2-c2ccncc2)CCS3)cc1 [GI98581] | 11%
30 | Fc1ccc(-c2nn3cccc(F)c3c2-c2ccncc2)cc1 [GW475620] | 0%
31 | COc1ccc(CSc2nnc(-c3ccc4nccn4c3)o2)cc1C(F)(F)F | 6%
32 | CC(C)c1ccc(O)cc1Nc1ccnc2ccc(C(F)(F)F)cc12 [GW482059] | 0%
33 | Cc1ccc(NC(=O)Nc2ccccc2F)cc1-c1ccc(C(=O)Nc2ccncc2)cc1 [GSK1398477] | 0%
34 | Cc1ccc(NC(=O)Nc2ccc(Cl)cc2)cc1-c1ccc(C(=O)Nc2ccncc2)cc1 [GSK1398472] | 0%
35 | Cc1c(Cn2c(C)c(C)n3c(=O)cc(N4CCOCC4)nc23)cccc1C(F)(F)F [GSK2328680] | 18%
36 | O=C(Nc1n[nH]c2nc(-c3cccs3)c(Br)cc12)C1CC1 [SB-735297] | 0%
37 | Cc1cccc2c(-c3ccncn3)c(-c3ccc(F)cc3)nn12 [GW515532] | 0%

Test system: T2, LOK
T2 construct: gene STK10
Conditions: concentration: 1 μM, replicates: in singlicate; n = 1

Row | SMILES | %Inh
38 | Cc1c(Cn2c3ccccc3n3c(=O)cc(N4CCOCC4)nc23)cccc1C(F)(F)F [GSK2306394] | 0%
39 | Fc1ccc(-c2nc[nH]c2-c2ccncc2)cc1 [SB-217360] | 16%
40 | COc1cccc(CNC(=O)NC2CCN(c3ccnc(Nc4ccc(F)cc4)n3)C2)c1 (centres unmarked) [GSK1379723] | 0%
41 | Cc1ccccc1-c1cc(-c2c[nH]nc2-c2ccccn2)ccn1 [GW680061] | 0%
42 | COC(=O)C(NC(=O)NC1CCN(c2ccnc(Nc3ccc(F)cc3)n2)C1)c1ccccc1 (centres unmarked) [GSK1379712] | 0%
43 | O=C1NC(=O)C(c2ccc(Cl)cc2)=C1Nc1ccc(O)cc1 [SB-340867] | 0%
44 | COc1cc2ncnc(Nc3cccc(Br)c3)c2cc1OC.Cl [GI230329] | 36%
45 | COC(=O)c1cccc(NC(=O)NC2CCN(c3ccnc(Nc4ccc(F)cc4)n3)C2)c1 (centres unmarked) [GSK1379725] | 0%
46 | COc1ccc2cc(-c3nc(-c4ccccc4C(C)C)[nH]c3-c3ccncc3)ccc2c1 [SB-660566] | 61%
47 | CC(=O)c1c(C)c2cnc(Nc3ccc(N4CCNCC4)cn3)nc2n(C2CCCC2)c1=O | 0%
48 | CCc1ccc(-c2ccc3c(c2)-c2n[nH]cc2S(=O)(=O)N3C)cc1 | 3%
49 | CC(=O)c1c(C)c2cnc(Nc3ccn(C)n3)nc2n(C2CCCC2)c1=O | 15%
50 | CC(C)c1cc(-c2ccc3c(N)n[nH]c3c2)nc(N)n1 [GSK2250882] | 0%
51 | COc1ccc(Nc2nccc(N3CCC(NC(=O)C(C)c4ccc(Cl)cc4)CC3)n2)cc1 (centres unmarked) [GSK1379812] | 0%
52 | Cc1ccc(NC(=O)c2ccc(Cl)cc2)cc1-c1ccc(C(=O)Nc2ccncc2)cc1 [GSK1398467] | 0%
53 | Cl.Cl.Cl.N#Cc1ccc(CCNc2nccc(-c3cccc(CN4CCNCC4)c3)n2)cc1 [GSK2137462] | 0%
54 | CCCCc1nn2ncccc2c1-c1ccnc(NC2CC2)n1 [GW684374] | 0%
55 | COc1cccc(NC(=O)Nc2ccc(C)c(-c3ccc(C(=O)Nc4ccncc4)cc3)c2)c1 [GSK1398474] | 0%
56 | Cc1ccc(-c2nc(Nc3ccncc3)c3ccccc3n2)s1 [GSK189015] | 1%

Row | SMILES | %Inh
57 | CS(=O)(=O)CCNCc1nc(-c2ccc3ncnc(Nc4ccc(OCc5ccccc5)c(Cl)c4)c3c2)cs1.Cl [GW582764] | 0%
58 | COC(=O)c1cccc(NC(=O)NC2CCN(c3ccnc(Nc4ccc(OC)cc4)n3)C2)c1 (centres unmarked) [GSK1379746] | 0%
59 | CC[C@@H]1CO[C@H](C(=O)Nc2ccccc2)CN1c1cc(-c2ccc3c(N)n[nH]c3c2)nc(NC)n1 [GSK2376236] | 0%
60 | CS(=O)(=O)Cc1ccc(Nc2nccc(-c3c(-c4cccc(NC(=O)C5CCCCC5)c4)nn4ncccc34)n2)cc1 [GSK350559] | 81%
61 | CSc1ccc(-c2nc3n(c2-c2ccncc2)CCC3)cc1 [SKF-105561] | 8%
62 | Cc1cnc(N)c(/C=C/c2cncc(C(=O)NCCc3ccc(Cl)cc3Cl)c2)c1.Cl [GSK190937] | 0%
63 | CNC(=O)c1ccc(C)c(-n2c(C)cc(OCc3ccc(F)cc3F)c(Br)c2=O)c1 | 0%
64 | CCn1c(-c2c(N)noc2C)nc2cnccc21 [SB-737856] | 0%
65 | O=c1cc(N2CCOCC2)nc2n(Cc3ccccc3F)ccn12 [GSK2297428] | 0%
66 | Fc1ccc(-c2nc3n(c2-c2ccncc2)CCS3)cc1 [GI98581] | 0%
67 | Fc1ccc(-c2nn3cccc(F)c3c2-c2ccncc2)cc1 [GW475620] | 8%
68 | COc1ccc(CSc2nnc(-c3ccc4nccn4c3)o2)cc1C(F)(F)F | 3%
69 | CC(C)c1ccc(O)cc1Nc1ccnc2ccc(C(F)(F)F)cc12 [GW482059] | 0%
70 | Cc1ccc(NC(=O)Nc2ccccc2F)cc1-c1ccc(C(=O)Nc2ccncc2)cc1 [GSK1398477] | 33%
71 | Cc1ccc(NC(=O)Nc2ccc(Cl)cc2)cc1-c1ccc(C(=O)Nc2ccncc2)cc1 [GSK1398472] | 35%
72 | Cc1c(Cn2c(C)c(C)n3c(=O)cc(N4CCOCC4)nc23)cccc1C(F)(F)F [GSK2328680] | 0%
73 | O=C(Nc1n[nH]c2nc(-c3cccs3)c(Br)cc12)C1CC1 [SB-735297] | 18%
74 | Cc1cccc2c(-c3ccncn3)c(-c3ccc(F)cc3)nn12 [GW515532] | 0%
